This excerpt belongs to a sample that is enriched for hits.
L3MBTL1 inh – qHTS Assay for the Inhibitors of L3MBTL1 | Potency, µM (doses to about 57.1 µM), inactives show top-dose activity, negative = inhibition, hits mostly inhibitors | 0.66% of 230,000 active | AlphaScreen L3MBTL1–H3K9me1 peptide binding | AID 485360, 2010; further: nearly all actives have a fitted effect of over 60% in size
Target sequence (Q9Y468 whole entry, looked up): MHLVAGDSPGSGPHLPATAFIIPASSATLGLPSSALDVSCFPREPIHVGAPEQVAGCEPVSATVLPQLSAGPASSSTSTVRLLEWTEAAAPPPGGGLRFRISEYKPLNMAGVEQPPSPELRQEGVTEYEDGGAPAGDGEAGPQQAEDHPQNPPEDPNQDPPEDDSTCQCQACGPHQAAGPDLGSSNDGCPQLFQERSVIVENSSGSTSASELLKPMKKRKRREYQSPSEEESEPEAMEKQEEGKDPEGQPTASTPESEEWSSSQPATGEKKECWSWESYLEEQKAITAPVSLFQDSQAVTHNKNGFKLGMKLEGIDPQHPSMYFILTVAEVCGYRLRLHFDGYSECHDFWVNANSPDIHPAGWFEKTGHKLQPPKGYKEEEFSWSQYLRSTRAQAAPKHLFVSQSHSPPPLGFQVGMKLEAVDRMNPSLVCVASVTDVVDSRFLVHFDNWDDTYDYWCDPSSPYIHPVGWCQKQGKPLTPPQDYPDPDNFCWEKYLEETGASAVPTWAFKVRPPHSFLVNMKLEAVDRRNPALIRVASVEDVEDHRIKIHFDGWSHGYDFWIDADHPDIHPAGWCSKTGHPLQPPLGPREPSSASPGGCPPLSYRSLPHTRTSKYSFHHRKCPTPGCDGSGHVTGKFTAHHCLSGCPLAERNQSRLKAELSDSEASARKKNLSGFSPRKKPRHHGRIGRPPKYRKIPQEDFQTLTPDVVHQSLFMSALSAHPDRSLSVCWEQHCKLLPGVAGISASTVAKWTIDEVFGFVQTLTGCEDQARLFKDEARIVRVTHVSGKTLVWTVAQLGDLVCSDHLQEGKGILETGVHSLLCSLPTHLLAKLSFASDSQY
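L3MBTL1 (50 nM) pre-complexed 30 min with biotinylated H3(1-15)K9me1 peptide (75 nM), then compounds added for 30 min at room temperature; AlphaScreen streptavidin donor/nickel chelate acceptor beads (10 ug/mL final) read after 30 min dark incubation.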
RECQ1 inh-1 – qHTS Assay for Inhibitors of RecQ-Like Dna Helicase 1 (RECQ1). ATP-dependent DNA helicase Q1 (Homo sapiens), P46063. RECQ1 DNA unwinding, red fluorescence kinetic read. Potency, µM (highest dose often 57.3 µM), without a hit: at the top dose activity, negative = inhibition, actives largely listed as inhibitors. 0.54% of 240,000 active;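 further: plate controls were vehicle for no effect and no enzyme for full effect; nearly all actives have a fitted effect of over 30% in size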
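RECQ1T1 50 nM; forked duplex (20 bp + 30-nt ss tails) 200 nM, ATP 2 mM final; pH 8.0, 2 mM MgCl2, 2.5 ug/ml poly(dI-dC); 15 min compound preincubation; discontinuous kinetic read over 2 h at RT.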
KDM4E inh – qHTS Assay for Inhibitors of Human Jumonji Domain Containing 2E (JMJD2E) | Lysine-specific demethylase 4E (Homo sapiens), B2RXH2 | JMJD2E catalytic domain, FDH-coupled NADH fluorescence (FDH is formaldehyde dehydrogenase) | Potency, µM (top dose mostly 57.1 µM), for the others: at the highest dose activity change, negative = inhibition, most hits filed as inhibitors | 1.6% of 230,000 active; active means well fitted inhibition curve with a large enough effect, not every such curve was filed as active; inconclusive means small, poorly fitted or top-dose-only effect, or another doubt; inactive means no such curve, though single readings can be large or run the other way;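 further: 0% = wells with enzyme and -100% = buffer wells without enzyme; nearly all actives have a fitted effect of over 50% in size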
APEX1 inh – qHTS Assay for Inhibitors of the Human Apurinic/apyrimidinic Endonuclease 1 (APE1) | recombinant APE1, TAMRA/BHQ-2 abasic DNA cleavage fluorescence | Potency, µM (titrated, usually from 65.8 µM), without a hit: at the highest dose activity change, negative = inhibition, actives largely listed as inhibitors | 0.35% of 350,000 active | AID 2517, 2012 | DNA repair nuclease/redox regulator APEX1 (Homo sapiens), P27695;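 further: plate controls were vehicle for no effect and reference inhibitor for full effect; nearly all actives have a fitted effect of over 55% in size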
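Readout is kinetic fluorescence (ex 525, em 598 nm) from cleavage of 50 nM TAMRA/BHQ-2 THF abasic duplex by 0.75 nM APE1, compound added 15 min beforehand at RT.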
BLM helicase inh – qHTS Assay for Inhibitors of Bloom's syndrome helicase (BLM); Potency, µM (series often up to 56.1 µM), inactives show at the highest dose activity change, negative = inhibition, most hits filed as inhibitors; RecQ-like DNA helicase BLM (Homo sapiens), P54132; 0.2% of 350,000 active; AID 2528, 2010; recombinant BLM DNA unwinding, fluorescence dequenching;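 further: plate controls were vehicle for no effect and no enzyme for full effect; nearly all actives have a fitted effect of over 35% in size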
RECQ1 conf – Confirmation qHTS Assay for Inhibitors of RecQ-Like Dna Helicase 1 (RECQ1). Potency, µM (doses to about 229 µM), inactives show at the highest dose activity change, negative = inhibition, usual class: inhibitors. shares compounds with RECQ1 inh-1. 28% of 610 active. RECQ1 helicase DNA unwinding, fluorescence; further: nearly all actives have a fitted effect of over 45% in size
ADP FP counter – Counterscreen for RECQ1 Inhibitors: ADP Fluorescence Polarization Displacement Assay | shares compounds with RECQ1 inh-1 | ADP fluorescence polarization displacement counterscreen | Potency, µM (series often up to 228 µM), inactives show top-dose activity change, negative = inhibition, actives largely listed as inhibitors | 27% of 530 active; further: nearly all actives have a fitted effect of over 45% in size
RECQ1 inh-2 – Confirmation qHTS Assay for Inhibitors of RecQ-Like Dna Helicase 1 (RECQ1) - Round 2 Cherry Picks; shares compounds with RECQ1 inh-1; recombinant RECQ1 DNA unwinding, red fluorescence; Potency, µM (doses to about 119 µM), inactives show at the highest dose activity, negative = inhibition, most hits filed as inhibitors; 15% of 1,100 active; further: nearly all actives have a fitted effect of over 50% in size
The depositor's hits bear a star; i = inactive; ? = inconclusive; · = not tested or not shown; ! = not confirmed by another sample; [ ] = remark or other dose. Unless noted, the call rests on the fitted dose curve; in most records, active means well fitted curve in the direction sought with a large enough effect; inconclusive means small, poorly fitted or top-dose-only effect, or another doubt; inactive means no such curve, though single readings can be large; an effect the other way counts as inactive or inconclusive. Unless noted, on the % scale 0 is the no-effect control and ±100 the full control effect; potency means the concentration at half of the fitted maximal effect.

SMILES	L3MBTL1 inh	RECQ1 inh-1	KDM4E inh	APEX1 inh	BLM helicase inh	RECQ1 inh-2	others
CCC(C(=O)Nc1ccccc1OC)n1c(C(=O)OC)cc2ccsc21 (centres undefined)	-1%	1.4µM*	5%	-5%	-11%	-49%	RECQ1 conf=?;ADP FP counter=35%[91.9 µM]
CCNc1ncc2nc(-c3cccs3)c(=O)n(CCc3ccccc3)c2n1	·	28µM*	·	-9%	-4%	79µM*
Nc1c(N)c2ccccc2oc1=O	·	-7%	?	17%	-4%	·
CC(C)(C)c1ccc(C(=O)Nc2cccc3ncccc23)cc1	·	·	·	29%	-5%	·
c1ccc(-c2cnc(CSc3ncnc4sccc34)o2)cc1	1%	8%	0%	5%	-11%	·
CN(C)c1ccc(/C=C/C=C2/SC(=S)N(c3ccccc3)C2=O)cc1	4.5µM*	1.4µM*	9%	-12%	-9%	·	RECQ1 conf=3.5µM*;ADP FP counter=?
O=C(NC1CCC(O)CC1)c1cc(-c2ccco2)nc2ccccc12 (centres undefined)	·	22µM*	?	?	-25%	?
COc1ccc(-n2nc3cc(C)c(NC(=O)c4ccc(-c5ccc(Br)cc5)o4)cc3n2)cc1	·	·	·	·	3%	·
Cc1cc(/C=C2\SC(=S)NC2=O)c(C)n1C	-8%	0.32µM*	2%	-4%	-18%	·	RECQ1 conf=45µM*;ADP FP counter=10µM*
COc1cc(/C=C(\C#N)c2nc3ccccc3[nH]2)cc(OC)c1O	-24%	?	9%	?	-26%	56µM*
COc1ccc(C(=O)Nc2nc3c(s2)Cc2cc(OC)ccc2-3)cc1	-24%	17%	-6%	?	?	·
COc1cccc(SCc2noc(C(=O)NC(C)C)c2C(=O)O)c1	6%	-1%	0%	1%	0%	·
Cc1ccc(Nc2nnc(SCC(=O)NC(Cc3c[nH]c4ccccc34)C(=O)O)s2)cc1 (centres undefined)	-6%	i	-11%	-4%	-2%	·	RECQ1 conf=-3%;ADP FP counter=13%
COCCCn1c(=O)/c(=C\c2ccccc2OC(F)F)s/c1=C(/C#N)C(=O)NC(C)C	-1%	?	11%	1%	-7%	-13%
CNc1ccc(Br)cc(C(=O)/C=C/c2cccc(OC)c2)c1=O	?	28µM*	?	?	-29%	?
OC(COc1ccc(Cl)cc1)CN1CCN(c2cccc(Cl)c2)CC1 (centres undefined)	·	35µM*	-3%	10%	-12%	?
CCCCC/C=C\C/C=C\C/C=C\C/C=C\CCCCCC(=O)O	·	11%	?	-8%	-1%	·
O=C(CSc1nnc(-c2ccco2)c(-c2ccco2)n1)Nc1ccccc1	4µM*	10µM*	16µM*	14µM*	14µM*	-26%
CCOc1ccc(C(=O)c2cn(CC(=O)Nc3ccc4c(c3)OCO4)c3ccc(OC)cc3c2=O)cc1	·	·	·	·	-28%	·
CCCCn1c(NC(=O)c2ccco2)c(S(=O)(=O)c2ccc(C)cc2)c2nc3ccccc3nc21	-8%	?	?	?	-23%	-28%
O=C(O)CCC(=O)N1CCc2cc(S(=O)(=O)NC3CCCc4ccccc43)ccc21 (centres undefined)	50%	-13%	-20%	-1%	4%	·	RECQ1 conf=6%;ADP FP counter=-1%
CC1(C)CCC2=C(O1)c1ccccc1C(=O)C2=O	·	18µM*!	3.5µM*!	-7%	·	·	RECQ1 conf=?;ADP FP counter=53%
CC(=O)N1CCN(c2ccc(NS(=O)(=O)c3ccc(C)cc3)cc2)CC1	·	·	·	73%	-1%	·
O=C1C=CC2=C3c4cc(O)c(O)cc4C[C@]3(O)COC2=C1	·	11µM*	13µM*	10µM*	-11%	·	RECQ1 conf=112µM*;ADP FP counter=6.3µM*
CCNc1ccc(C(=O)OCC(=O)NCCN2C(=O)CSC2=O)cc1[N+](=O)[O-]	-27%	?	-27%	3%	0%	5%
SMILES	L3MBTL1 inh	RECQ1 inh-1	KDM4E inh	APEX1 inh	BLM helicase inh	RECQ1 inh-2	others
Cc1ccc(C(=O)N2CCN(S(=O)(=O)c3ccccc3)CC2)cc1	2%	i	2%	4%	-1%	·
CCN(C(=O)COC(=O)Cc1coc2cc(C)ccc12)c1c(N)n(Cc2ccccc2)c(=O)[nH]c1=O	-3%	·	·	4%	·	·
O=C(O)CCc1ccc(-c2ccc(Br)cc2)n1CC(=O)O	?	32µM*	?	-9%	-15%	?
Cn1c(C(=O)O)c(CC(=O)NCC2COc3ccccc3O2)c2ccccc21 (centres undefined)	-5%	-1%	-9%	-2%	0%	·	RECQ1 conf=2%;ADP FP counter=1%
O=C(CSc1nnnn1-c1ccc(F)cc1)c1ccc(O)c(O)c1	·	5µM*	28µM*	6%	-1%	?	RECQ1 conf=-10%[114 µM];ADP FP counter=5%[91.9 µM]
Cc1c2cnn(CC(=O)NCc3ccc(F)cc3)c(=O)c2c(C)n1Cc1ccccc1F	·	·	·	·	-8%	·
O=Cc1ccc(-c2cccc([N+](=O)[O-])c2)o1	10%	-9%	2%	19%	-2%	·
COc1cccc2c1-c1c(O)cccc1C2=O	17%	·	·	3%	-7%	·
O=C(NCc1ccco1)c1ccc(S(=O)(=O)N2CCOCC2)cc1	35µM*	?	-8%	32µM*	-27%	-20%
Cc1nn(-c2ccccc2)c(Cl)c1C(=O)NCc1cccs1	-14%	?	4%	0%	-21%	-22%
Cc1ccc(NC(=S)NC(=O)c2sc3ccccc3c2Cl)c(C(=O)O)c1	-14%	7%	?	-3%	-14%	·	RECQ1 conf=89µM*;ADP FP counter=?
COc1ccc(/C=N/NC(=O)c2cccc(NC(=O)c3ccccc3Cl)c2)cc1	·	·	·	69%	1%	·
O=C(/C=C/c1ccccc1)c1ccccc1	2%	?	-2%	17%	-13%	·
CCC1=NN2C(=N)/C(=C/c3c(C)nn(-c4ccccc4)c3Cl)C(=O)N=C2S1	-6%	-6%	-5%	7%	-13%	·
Cc1ccc(/C=C/C(=O)c2ccc(N3CCOCC3)cc2)s1	-19%	?	-10%	-5%	-6%	-26%

Bioassay records from PubChem BioAssay.
